Compounds without any hit were thinned out: in the full panel of roughly 83,000, 20% have a hit.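 Single-dose data. Exposure time 48 hours. Values below 10 considered active.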 Values without a mark were called inactive. The source made the active and inactive calls.
Legend:
Test in all cases: NCI-60 one-dose screen, 48 h (100 = growth as untreated, 0 = no growth, -100 = all killed)
Conditions in all cases: 10 µM unless noted
HCT-15 colon = tested on: HCT-15 colon
HT29 colon = tested on: HT29 colon
SNB-75 CNS = tested on: SNB-75 CNS
SNB-19 CNS = tested on: SNB-19 CNS
U251 CNS = tested on: U251 CNS
PC-3 prostate = tested on: PC-3 prostate
SK-MEL-5 melanoma = tested on: SK-MEL-5 melanoma
UACC-62 melanoma = tested on: UACC-62 melanoma
LOX IMVI melanoma = tested on: LOX IMVI melanoma
SK-MEL-28 melanoma = tested on: SK-MEL-28 melanoma

Structure (SMILES)	growth (HCT-15 colon)	growth (HT29 colon)	growth (SNB-75 CNS)	growth (SNB-19 CNS)	growth (U251 CNS)	growth (PC-3 prostate)	growth (SK-MEL-5 melanoma)	growth (UACC-62 melanoma)	growth (LOX IMVI melanoma)	growth (SK-MEL-28 melanoma)
CC(=O)c1cccc(NS(=O)(=O)c2cccc(C(=O)Nc3ccc(Br)cc3)c2)c1	62.8% [25 µM]	78.4% [25 µM]	70.5% [25 µM]	53.9% [25 µM]	62.7% [25 µM]	48.8% [25 µM]	-13.7% [25 µM] (active)	38.9% [25 µM]	50.5% [25 µM]	71.3% [25 µM]
CCC1(CC)NC(=O)c2c(c3ccc(Cl)c(Cl)c3n2C)C1C#N (stereo not given)	100%	100%	90%	85%	96.1%	90.5%	89.9%	76.1%	99.7%	123%
C=C(C)[C@H]1CC/C(C)=C/CC[C@]2(C)O[C@H]2CC/C(COC(=O)[C@@H](OC(C)=O)[C@H](NC(=O)c2ccccc2)c2ccccc2)=C\[C@@H]1O	105%	102%	72.6%	81.8%	99.2%	90.1%	78.8%	59.3%	93.1%	104%
COc1nccnn1	98.1%	97.8%	96.5%	91.2%	100%	87.1%	104%	98.9%	94.9%	102%
CCSc1ccc2c(c1)N(CCCN1CCN(C)CC1)c1ccccc1S2	2.48% (active)	-14.7% (active)	28.3%	68.8%	36.2%	51.9%	-98.7% (active)	-43% (active)	-82.5% (active)	-85.2% (active)
COc1ccc2c(c1)c(CC(=O)NCCOCCOCC(=O)Nc1ccc(OC)c(C(N)=O)c1O)c(C)n2C(=O)c1ccc(Cl)cc1	95.5%	102%	89.6%	106%	93.3%	74.6%	96.6%	98.8%	90%	119%
CN1CCN(c2cnc(C(=O)Nc3cc(F)cc4cccnc34)cn2)CC1	30.8%	42.6%	95.2%	87.4%	79.9%	21.4%	89.2%	95.3%	59.6%	67.8%
COc1ccc(C(O)c2cc3c(N)c(C(=O)Nc4ccccc4)sc3nc2C)cc1 (stereo not given)	9.94% (active)	-22% (active)	-7.27% (active)	24.6%	5.4% (active)	17.4%	-31.9% (active)	19.6%	34.6%	68.1%
COc1ccc(C(=O)c2cc3c(N)c(C(=O)Nc4cccc(Cl)c4)sc3nc2C)cc1	21%	-3.3% (active)	-10.1% (active)	41.8%	23%	27.9%	9.91% (active)	39.3%	48.2%	65.7%
COC(=O)Nc1ccc(NC(=O)OC)cc1	108%	98.4%	80%	103%	99.1%	77.7%	99.1%	103%	99%	116%
Cc1ccc(-c2csc(/N=C3\C(=O)Nc4ccccc43)n2)cc1	32%	-8.75% (active)	55.5%	22.8%	-47.5% (active)	2.72% (active)	-20.2% (active)	0.615% (active)	-0.0538% (active)	13.7%
O=C(OCc1nc2nc(Cl)nc(N3CCOCC3)c2[nH]1)n1ccnc1	-35.2% (active)	-55.2% (active)	-14.2% (active)	62.9%	1.06% (active)	-24.5% (active)	20.1%	-80.4% (active)	-77.1% (active)	-36.5% (active)
Cn1c(COC(=O)NCCc2ccccn2)nc2c(N3CCOCC3)nc(Cl)nc21	-42.2% (active)	0.156% (active)	14.5%	60.6%	9.11% (active)	18.4%	3.6% (active)	11.1%	-83.7% (active)	-90.8% (active)
Clc1cc(Cl)cc(N2N=C(c3cccc(Nc4ccncc4)c3)CC2c2ccccc2)c1 (stereo not given)	-71.9% (active)	1.2% (active)	77.4%	88.9%	-31.3% (active)	49.4%	79.9%	99%	-81.2% (active)	11%
O=C1Nc2ccccc2/C1=N/c1nc(-c2ccc(Cl)cc2)cs1	71.2%	46.3%	90.8%	75.1%	53.8%	35.2%	76.7%	61%	68.9%	84.4%
COc1ccc(CNC(=O)COc2ccc(/C=N/Nc3nc4ccccc4s3)cc2)cc1	31%	35.5%	-2.77% (active)	36.8%	21.6%	15.5%	23.6%	34%	46.5%	35.2%
COc1cc2nc(-c3ccc(C#N)cc3)[nH]c(=O)c2cc1OC	107%	113%	109%	98.9%	100%	105%	96.8%	87.8%	90.8%	102%
C#Cc1cccc(NC(=O)Nc2ccc(NC(=O)CCl)cc2)c1	-63.1% [8.25 µM] (active)	-69.5% [8.25 µM] (active)	-27.9% [8.25 µM] (active)	32.4% [8.25 µM]	-72% [8.25 µM] (active)	8.79% [8.25 µM] (active)	-73.9% [8.25 µM] (active)	-44.3% [8.25 µM] (active)	-74.9% [8.25 µM] (active)	67.6% [8.25 µM]
CN(Cc1ccccc1)c1nc(Cl)c(C2CC(c3ccc(Cl)cc3)=Cc3[nH][nH]c(=O)c32)s1 (stereo not given)	90.1%	112%	88.1%	104%	93.4%	79.7%	88.2%	89%	79.9%	103%
CCOC(=O)C1CC(=O)c2cc(OC)c(OC)cc2C1 (stereo not given)	100%	88.6%	91.7%	100%	103%	86.4%	109%	88.5%	104%	119%
CCCCCN1C=C/C(=C\C(=O)N(C)c2ccc(Br)cc2)c2ccccc21	102%	91.6%	91.6%	99.6%	92.4%	97.3%	97.9%	93.7%	87.6%	105%
COC(=O)Nc1nc2ccc(C(=O)c3cccc(I)c3)cc2[nH]1	11.8%	2.12% (active)	-15.3% (active)	33.6%	13.6%	20.9%	-33.9% (active)	24.8%	16.6%	49.4%

Source: PubChem BioAssay (NCI)
